The whole screen tested about 390,000 compounds, of which about 2,600 (0.67%) were called active.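 The calls were made as follows: active = mean inhibition of replicates at least 50% and at least half of replicates each reaching 50%; inconclusive = half or more replicates reach 50% but mean below 50%; inactive = the rest.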 This excerpt belongs to a sample that is enriched for actives.
molecular target: Transforming acidic coiled-coil-containing protein 3 (Homo sapiens) (UniProt Q9Y6A5); test: disruptors of ARNT/TACC3 protein interaction, primary screen, biochemical, AlphaScreen, single concentration (AID 623870); conditions: AlphaScreen His-ARNT PAS-B/GST-TACC3 binding, luminescence; at 9.99 µM; stronger effect = higher value; TACC3 fragment carries E629A point mutation;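 also: 0% = complete ARNT plus TACC3 wells and 100% = ARNT alone without TACC3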

inhibition, active:
CN(C(=O)c1ccccc1)c1nccnc1C#N 48.5%
Cn1c(N)c(C(=O)COC(=O)c2cnc(Cl)c(Cl)c2)c(=O)n(C)c1=O 45.8%
O=C(CN1C(=O)C2C3C=CC(C3)C2C1=O)Nc1nc(-c2ccccn2)cs1 (stereo not drawn) 73.4%
COc1cc(C(=S)NCc2ccccc2)cc(Br)c1O 49.6%

inhibition, inactive:
O=C(CCN1C(=O)C2C3C=CC(C3)C2C1=O)Nc1ccccc1F (stereo not drawn) -30.3%
C[C@H]1CN([C@@H](C)CO)C(=O)c2cc(NC(=O)NC3CCCCC3)ccc2O[C@@H]1CN(C)C(=O)Nc1cccc2ccccc12 0.153%
C[C@H](CO)N1C[C@H](C)[C@H](CN(C)C)Oc2ccc(NC(=O)Cc3ccccc3)cc2CC1=O -9.42%
CO[C@@H]1CC[C@@H]2CCOc3ccc(C#N)cc3C(=O)N(C)C[C@@H](C)C(=O)N(C)C[C@@H]1O2 -7.05%
O=C(C[C@H]1CC[C@H]2[C@@H](COC[C@@H](O)CN2Cc2ccccc2F)O1)NCc1ccccc1F -10%
O=C(C[C@@H]1CC[C@@H]2[C@H](COC[C@@H](O)CN2Cc2ccc(Cl)cc2)O1)NCc1ccccc1Cl 1.65%
O=C(CSc1ccc(-c2ccc(-n3cccn3)cc2)nn1)Nc1ccc([N+](=O)[O-])cc1 -19.4%
CO[C@@H]1CN(C)C(=O)c2ccc(NC(=O)Nc3c(C)noc3C)cc2OC[C@@H](C)N(C(=O)Nc2cccc(Cl)c2)C[C@H]1C 4.61%
Cc1ccc(S(=O)(=O)N2C[C@@H](O)COC[C@@H]3O[C@@H](CC(=O)N[C@H]4CCN(Cc5ccccc5)C4)CC[C@H]32)cc1 -6.23%
COc1ccc(S(=O)(=O)N(C)C[C@H]2OCCCC[C@@H](C)Oc3ccc(NC(=O)CCC(F)(F)F)cc3C(=O)N([C@@H](C)CO)C[C@H]2C)cc1 -1.27%
C[C@@H]1CN([C@@H](C)CO)C(=O)c2cccc(N(C)C)c2O[C@@H]1CN(C)S(=O)(=O)c1ccccc1 -5.11%
Cn1c(=NC(=O)c2ccc3c(c2)OCCO3)sc2cc(S(C)(=O)=O)ccc21 -1.86%
CC(C)C#Cc1cnc2c(c1)C(=O)N([C@H](C)CO)C[C@H](C)[C@@H](CN(C)C(=O)Nc1cc(F)ccc1F)O2 2.21%
CCC(CC)c1nnc(NC(=O)C2=COCCO2)s1 -6.14%
C[C@@H]1CN([C@@H](C)CO)C(=O)c2cccc(NC(=O)c3ccncc3)c2O[C@H]1CN(C)S(=O)(=O)c1ccc(F)cc1 -8.57%
C[C@H](CO)N1C[C@H](C)[C@H](CN(C)C(=O)NC2CCCCC2)Oc2c(NC(=O)C3CC3)cccc2C1=O -12.2%
CNC[C@H]1Oc2cc(C#Cc3ccccc3)ccc2S(=O)(=O)N([C@@H](C)CO)C[C@@H]1C 21.9%
COc1ccc(Nc2ncc(C(=O)N3CCN(c4ccccc4OC)CC3)c3ccccc23)cc1 1.33%
C/C(Cc1ccccc1)=N\NC(=O)CNC(=O)c1ccccc1Cl 4.6%

— PubChem BioAssay AID623870 (Broad Institute, 2012)
